The record followed here is PubChem BioAssay (NCATS).

Experiment [1] is described as follows: NS1 protein of Zika virus - qHTS assay to identify small molecule inhibitors in human HEK 293 cells (AID 1347053). Note: series mostly up to about 46 µM; nearly all actives have a fitted effect of over 55% in size. An outline of the steps: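 HEK 293; 20 h pre-culture, 37 C/5% CO2; cpd 1 h pre-infection; ZIKV MR766, MOI = 0.5, 24 h, 37 C; TR-FRET NS1 readout (two anti-NS1 Abs); norm. to no-virus vs infected.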
For experiment [2], the target named is Parathyroid hormone/parathyroid hormone-related peptide receptor (Homo sapiens) (UniProt Q03431). The experiment can be described thus: qHTS for PTHR1 Agonists: Optimization Screen against the NCGC LOPAC library (AID 1347079).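 Note: GloSensor cAMP luminescence in HEK-293 GP2 cells expressing human PTHR1 with IBMX.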 An outline of the steps:
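Agonist readout: GloSensor cAMP luminescence, read after 15 min at room temperature. HEK-293-derived GP2 line carries PTHR1; compounds tested as a titration for 1 hr at 37C in presence of IBMX. M-PTH (1-15) served as control.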

A short description of experiment [3]: qHTS of pediatric cancer cell lines to identify multiple opportunities for drug repurposing: Primary screen for TC32 cells (AID 1347089). Note: nearly all actives have a fitted effect of over 60% in size. Note: potency is the fitted concentration of half-maximal effect. Summed up: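 Luminescent CellTiter-Glo read-out of metabolically active TC32 cells after 48 h compound exposure. Primary: MIPE 11-point, 0.78 nM–46 µM; NPC 8-point, 0.59 nM–46 µM. Confirmatory: 11-point dilutions.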
A general note: qHTS replaces the single test concentration by a dilution series.

Experiment [4] can be described thus: qHTS of pediatric cancer cell lines to identify multiple opportunities for drug repurposing: Primary screen for DAOY cells (AID 1347090). Note: nearly all actives have a fitted effect of over 55% in size. Note: potency is the fitted concentration of half-maximal effect. An outline of the steps:
(§1)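 Cell viability, CellTiter-Glo luminescence; 500-1,000 cells/well, 8- or 11-point titration, 48 h compound exposure at 37 degrees C, 5% CO2. Controls: DMSO neutral, bortezomib 2.3 µM final as positive.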

Experiment [5] can be described thus: qHTS of pediatric cancer cell lines to identify multiple opportunities for drug repurposing: Primary screen for SJ-GBM2 cells (AID 1347091). Note: potency is the fitted concentration of half-maximal effect. An outline of the steps:
as §1

Experiment [6] is described as follows: qHTS of pediatric cancer cell lines to identify multiple opportunities for drug repurposing: Primary screen for A673 cells (AID 1347092). Note: nearly all actives have a fitted effect of over 45% in size. Note: potency is the fitted concentration of half-maximal effect. An outline of the steps:
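A673 cells (500-1,000 cells/well in growth media) were pre-incubated 5 h at 37 degrees C, then exposed to compounds for 48 h. Viability was read as CellTiter-Glo luminescence; concentration-response curves came directly from the primary screen.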

Experiment [7] in a line: qHTS of pediatric cancer cell lines to identify multiple opportunities for drug repurposing: Primary screen for SK-N-MC cells (AID 1347093). Note: potency is the fitted concentration of half-maximal effect. Summed up:
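Metabolically active cells were quantified by ATP-dependent luminescence (CellTiter-Glo, 15 min at room temperature) following 48 h treatment. Cells had been plated at 500-1,000 per well and settled for 5 h beforehand.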

Experiment [8] can be described thus: qHTS of pediatric cancer cell lines to identify multiple opportunities for drug repurposing: Primary screen for BT-37 cells (AID 1347094). Note: potency is the fitted concentration of half-maximal effect. An outline of the steps: (§2)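 500-1,000 cells/well; 5 h pre-incubation 37 °C/5% CO2; compound pinned; 48 h; CellTiter-Glo, 15 min RT; luminescence. MIPE 11-pt from 0.78 nM, NPC 8-pt from 0.59 nM final. Bortezomib 2.3 µM final as positive control.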

A short description of experiment [9]: qHTS of pediatric cancer cell lines to identify multiple opportunities for drug repurposing: Primary screen for NB-EBc1 cells (AID 1347095). Note: potency is the fitted concentration of half-maximal effect. An outline of the steps: as §2
Experiment [10] can be described thus: qHTS of pediatric cancer cell lines to identify multiple opportunities for drug repurposing: Primary screen for U-2 OS cells (AID 1347096). Note: nearly all actives have a fitted effect of over 50% in size. An outline of the steps:
(§3)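 Cells (500-1,000/well) rested 5 h, then received compounds for 48 h; metabolically active cells were measured by CellTiter-Glo luminescence. Final concentrations spanned up to 46 µM (MIPE, 11-point) or 0.59 nM-46 µM (NPC, 8-point) in primary screens, 11-point in follow-ups.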

The nature of experiment [11]: qHTS of pediatric cancer cell lines to identify multiple opportunities for drug repurposing: Primary screen for NB1643 cells (AID 1347099). Note: nearly all actives have a fitted effect of over 50% in size. Note: potency is the fitted concentration of half-maximal effect. Summed up: as §2
A short description of experiment [12]: qHTS of pediatric cancer cell lines to identify multiple opportunities for drug repurposing: Primary screen for LAN-5 cells (AID 1347100). Note: potency is the fitted concentration of half-maximal effect. An outline of the steps: as §3
The nature of experiment [13]: qHTS of pediatric cancer cell lines to identify multiple opportunities for drug repurposing: Primary screen for BT-12 cells (AID 1347101). Note: nearly all actives have a fitted effect of over 25% in size. An outline of the steps: as §3
A short description of experiment [14]: qHTS of pediatric cancer cell lines to identify multiple opportunities for drug repurposing: Primary screen for Rh18 cells (AID 1347102). Note: nearly all actives have a fitted effect of over 65% in size. Summed up: as §3
Experiment [15] is described as follows: qHTS of pediatric cancer cell lines to identify multiple opportunities for drug repurposing: Primary screen for OHS-50 cells (AID 1347103). Note: nearly all actives have a fitted effect of over 40% in size. Note: potency is the fitted concentration of half-maximal effect. Summed up: as §3
The target in experiment [16] is T1, Tyrosine-protein phosphatase non-receptor type substrate 1 (Homo sapiens) + Leukocyte surface antigen CD47 (Homo sapiens) (UniProt P78324+Q08722). The experiment can be described thus: CD47-SIRPalpha protein protein interaction - HTRF assay qHTS validation (AID 1347058; active = well fitted curve in the direction sought with a large enough effect in the signal ratio, not every such curve was filed as active; the % refers to the signal ratio;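 note: recombinant soluble extracellular CD47 with His tag and biotinylated SIRPalpha domains; series mostly up to about 38 µM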). An outline of the steps:
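TR-FRET read (Ch1/Ch2 ratio) of soluble extracellular CD47 and Avi-biotinylated SIRPalpha domains in PBS pH 7.4 with 0.05% IGEPAL; 7-point compound titration. Sequential 30 min room-temperature steps; non-biotinylated SIRPalpha as control inhibitor.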
In general terms: Time-resolved FRET reads energy transfer from a long-lived donor to a nearby acceptor.

Experiment [17] has as its target T1, Tyrosine-protein phosphatase non-receptor type substrate 1 (Homo sapiens) + Leukocyte surface antigen CD47 (Homo sapiens). The experiment can be described thus: CD47-SIRPalpha protein protein interaction - Alpha assay qHTS validation (AID 1347059).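 Note: bead proximity luminescence from CD47 binding SIRPalpha after compound preincubation with SIRPalpha.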 Summed up: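 Binding is measured by AlphaScreen proximity: Ni-NTA acceptor beads capture His-CD47, streptavidin donor beads capture biotin-SIRPalpha. Each of three additions (SIRPalpha with compound, CD47, beads) incubates 30 min at room temperature protected from light.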

A short description of experiment [18]: qHTS of pediatric cancer cell lines to identify multiple opportunities for drug repurposing: Primary screen for Saos-2 cells (AID 1347097). Note: nearly all actives have a fitted effect of over 40% in size. Note: potency is the fitted concentration of half-maximal effect. An outline of the steps: as §2
A short description of experiment [19]: qHTS of pediatric cancer cell lines to identify multiple opportunities for drug repurposing: Primary screen for SK-N-SH cells (AID 1347098). Note: nearly all actives have a fitted effect of over 65% in size. An outline of the steps:
as §3

SMILES strings stand for the structures. Where “and” joins values, the source holds several entries; their conditions need not be identical. Identical values can stand only once. Inconclusive results are not listed. Calls of active or inactive are those of the source. Unless noted, calls come from the whole dose curve; as a rule, active = well fitted curve in the direction sought with a large enough effect; inconclusive = small, poorly fitted or top-dose-only effect, or another doubt; inactive = no such curve, though single readings can be large; an effect the other way counts as inactive or inconclusive.

Chain of Parathyroid hormone/parathyroid hormone-related peptide receptor (Homo sapiens) (Q03431 whole entry, looked up): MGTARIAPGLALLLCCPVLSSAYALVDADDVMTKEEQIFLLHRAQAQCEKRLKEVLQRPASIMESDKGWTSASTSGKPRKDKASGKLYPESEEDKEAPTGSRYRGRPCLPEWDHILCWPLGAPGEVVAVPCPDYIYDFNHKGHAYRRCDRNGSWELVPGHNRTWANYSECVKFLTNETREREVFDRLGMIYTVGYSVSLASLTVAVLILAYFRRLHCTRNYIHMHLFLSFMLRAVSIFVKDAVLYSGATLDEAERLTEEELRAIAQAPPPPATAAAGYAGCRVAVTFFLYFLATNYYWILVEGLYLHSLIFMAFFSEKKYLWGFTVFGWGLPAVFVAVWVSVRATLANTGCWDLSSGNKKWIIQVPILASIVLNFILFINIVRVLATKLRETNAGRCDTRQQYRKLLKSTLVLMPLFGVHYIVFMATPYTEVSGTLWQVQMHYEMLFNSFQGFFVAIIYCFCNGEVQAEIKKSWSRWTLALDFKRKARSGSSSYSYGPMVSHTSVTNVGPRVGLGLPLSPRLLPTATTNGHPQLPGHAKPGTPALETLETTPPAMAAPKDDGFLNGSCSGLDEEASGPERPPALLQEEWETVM
T1 sequence (P78324 whole entry, looked up, the tested form may be a part): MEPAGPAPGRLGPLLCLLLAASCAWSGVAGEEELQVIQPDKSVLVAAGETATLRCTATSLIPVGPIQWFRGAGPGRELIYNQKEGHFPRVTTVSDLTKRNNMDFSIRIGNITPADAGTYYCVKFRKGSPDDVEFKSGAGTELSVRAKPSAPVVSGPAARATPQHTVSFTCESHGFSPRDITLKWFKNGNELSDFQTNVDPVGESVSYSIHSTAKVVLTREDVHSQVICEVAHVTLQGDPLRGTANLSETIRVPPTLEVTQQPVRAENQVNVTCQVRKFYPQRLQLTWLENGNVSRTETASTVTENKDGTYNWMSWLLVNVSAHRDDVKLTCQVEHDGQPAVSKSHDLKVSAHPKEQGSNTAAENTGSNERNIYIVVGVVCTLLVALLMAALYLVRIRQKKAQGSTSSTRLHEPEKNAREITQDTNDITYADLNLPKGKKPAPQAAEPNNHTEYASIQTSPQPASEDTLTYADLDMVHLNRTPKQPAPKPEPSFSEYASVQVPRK
T1 sequence (Q08722 whole entry, looked up, the tested form may be a part): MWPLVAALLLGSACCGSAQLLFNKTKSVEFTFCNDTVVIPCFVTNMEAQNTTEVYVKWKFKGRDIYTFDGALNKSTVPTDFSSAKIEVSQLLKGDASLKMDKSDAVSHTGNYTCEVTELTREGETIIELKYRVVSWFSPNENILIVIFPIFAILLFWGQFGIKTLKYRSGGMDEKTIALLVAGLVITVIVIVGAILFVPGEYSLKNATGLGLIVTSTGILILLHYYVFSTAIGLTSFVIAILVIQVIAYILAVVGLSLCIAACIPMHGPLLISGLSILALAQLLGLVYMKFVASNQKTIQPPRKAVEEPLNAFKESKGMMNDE

Turning to `C[C@]12CCC(=O)C=C1CC[C@@H]1[C@@H]2[C@@H](O)C[C@@]2(C)[C@H]1CC[C@]2(O)C(=O)CO`, the Potency entry in experiment [1], in experiment [3], in [4], in [5], in experiment [6] and in experiment [7] was “inactive” throughout. The Potency result in experiment [8], in experiment [9], in [10], in experiment [11], in [12] and in experiment [13] was “inactive” each time. Also, the Potency entry in [14] and in experiment [15] was “inactive” in each case. For the same molecule, the molecule was classed as inactive in [2].

With `CCc1cncnc1N1CCN(Cc2nc3ccc(C(F)(F)F)cc3[nH]2)CC1`, the Potency entry in [1], in experiment [3], in [5] and in experiment [10] was “inactive” each time. In addition, the result in [16] and in experiment [17] was inactive. For the same molecule, the Potency is 18.7 µM (active) in [4], 29.6 µM (active) in [6], 23.5 µM (active) in experiment [7] and 15.3 µM (active) in experiment [15].

In the case of `Nc1ncnc2nc(-c3ccc(N4CCOCC4)nc3)cc(-c3cccc(Br)c3)c12`, the Potency result in [1], in experiment [3], in [5] and in [9] was “inactive” each time. Also, the molecule was classed as inactive in experiment [2].

Turning to `Cc1cccc(-c2[nH]c(C(C)(C)C)nc2-c2ccc3nccnc3c2)n1`, the Potency entry in [1] was “inactive”. For the same molecule, the outcome in experiment [17] and in experiment [2] was inactive. The Potency in experiment [3] is 13.1 µM (active); in experiment [5] it was 8.33 µM (active); in [6], 14.8 µM (active); in [7] it was 10.5 µM (active); in experiment [8], 19.3 µM (active); in experiment [18], 1.66 µM (active). Further, the Potency is 16.6 µM (active) in experiment [11] and 6.11 µM (active) in [15].

Turning to `CCC(C)n1ncn(-c2ccc(N3CCN(c4ccc(OC[C@H]5CO[C@](Cn6cncn6)(c6ccc(Cl)cc6Cl)O5)cc4)CC3)cc2)c1=O` (some centres undefined), the Potency result in experiment [1], in experiment [3], in experiment [4], in experiment [6], in [8] and in experiment [10] was “inactive” in each case. Moreover, the Potency entry in experiment [18], in [19], in [11] and in experiment [14] was “inactive” throughout. In addition, the results for the Potency in experiment [5], in [7] and in [9] were 1.66 µM (active), 1.48 µM (active) and 1.05 µM (active), respectively.

Regarding `NC(=O)c1ccc(I)c([N+](=O)[O-])c1`, the Potency entry in [1], in experiment [3], in experiment [4], in experiment [5], in experiment [8] and in [9] was “inactive” throughout. Besides, the Potency result in experiment [10], in [19], in experiment [11], in experiment [12], in experiment [13] and in [14] was “inactive” each time. Besides, the Potency entry in experiment [15] is “inactive”. Further, the Potency in experiment [6] is 18.7 µM (active); in experiment [7], 3.72 µM (active).

For `CCCn1c(=O)c2[nH]c(C34CC5CC3C[C@@H](C5)C4)nc2n(CCC)c1=O`, the Potency result in [1], in experiment [3], in [4], in [8], in [10] and in experiment [13] was “inactive” throughout. The Potency in experiment [5] is 16.6 µM (active); in [6], 18.7 µM (active); in experiment [7], 10.5 µM (active).

Consider `Cn1cnc([N+](=O)[O-])c1Sc1ncnc2nc[nH]c12`, for which the Potency result in experiment [1], in experiment [7], in [18] and in experiment [14] was “inactive” each time. Also, the outcome in experiment [17] and in [2] was inactive. For the same molecule, the Potency is 10.8 µM (active) and 10.5 µM (active) and 16.5 µM (active) in [3]; 1.91 µM (active) and 6.68 µM (active) and 5.9 µM (active) in [4]; 762 nM (active) and 1.06 µM (active) and 1.18 µM (active) in experiment [6]; 994 nM (active) and 1.38 µM (active) and 1.53 µM (active) in experiment [8]; 12.1 µM (active) in experiment [11]; 6.79 µM (active) and 5.26 µM (active) in experiment [12]. The Potency in [15] was 1.4 µM (active) and 3.47 µM (active) and 3.06 µM (active).

As to `Cc1[nH]c(=O)c(C#N)cc1-c1ccncc1`, the Potency result in experiment [1], in experiment [4], in [5], in experiment [6], in [8] and in [9] was “inactive” throughout. Moreover, the Potency result in experiment [10], in [18], in experiment [19], in [12], in experiment [13] and in experiment [14] was “inactive” each time. Further, the Potency entry in [15] was “inactive”. In addition, the outcome in experiment [17] and in experiment [2] was inactive.

On to `CC(C)(Sc1ccc(CCN(CCCCC2CCCCC2)C(=O)NC2CCCCC2)cc1)C(=O)O`, for which the Potency result in experiment [1], in experiment [3], in experiment [10], in experiment [14] and in experiment [15] was “inactive” each time. Further, the result in experiment [16], in [17] and in experiment [2] was inactive. Moreover, the Potency in experiment [6] is 18.7 µM (active); in experiment [7] it was 23.5 µM (active); in experiment [9], 20.9 µM (active); in experiment [11] it was 14.8 µM (active); in experiment [12] it was 20.9 µM (active).
